Bioassay records as filed in PubChem.
Rows were chosen to be rich in hits. Some 19% of all compounds tested hit in one or more screens of this group.
RORgamma inh: inhibitors of mouse ROR gamma transcriptional activity; Potency, µM (titrated, usually from 53.6 µM), actives largely listed as inhibitors; AID 2551; P51450; Drosophila S2 Gal4-RORgamma UAS-luciferase reporter, 20 h; actives 5.4% (n = 310,000); note: nearly all actives have a fitted effect of over 60% in size
Target sequence (P51450 whole entry, looked up, the tested form may be a part): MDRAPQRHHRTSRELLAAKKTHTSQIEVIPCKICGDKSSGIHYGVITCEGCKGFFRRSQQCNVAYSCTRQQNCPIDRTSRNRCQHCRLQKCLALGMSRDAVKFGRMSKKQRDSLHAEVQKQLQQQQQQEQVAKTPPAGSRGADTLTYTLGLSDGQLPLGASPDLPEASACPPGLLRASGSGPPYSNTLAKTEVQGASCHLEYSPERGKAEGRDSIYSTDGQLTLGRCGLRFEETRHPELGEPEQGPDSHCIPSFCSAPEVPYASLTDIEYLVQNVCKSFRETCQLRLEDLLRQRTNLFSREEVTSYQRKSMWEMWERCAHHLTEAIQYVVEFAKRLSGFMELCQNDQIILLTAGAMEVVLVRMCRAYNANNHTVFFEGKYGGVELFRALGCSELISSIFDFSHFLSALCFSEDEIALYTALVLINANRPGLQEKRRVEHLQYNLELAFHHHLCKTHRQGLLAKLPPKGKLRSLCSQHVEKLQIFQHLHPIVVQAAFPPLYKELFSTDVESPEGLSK
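Drosophila Schneider cells stably carrying a metallothionein-driven Gal4 DBD–ROR gamma fusion and a UAS-Photinus luciferase reporter were exposed to compound for 1 hr, then induced with copper sulfate (700 uM final) for 20 hr at ambient temperature before luminescence reading.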
Gal4-VP16 FLuc: inhibits Gal4-VP16 luciferase reporter, ROR gamma counter-screen; Drosophila S2 Gal4-VP16 UAS-luciferase, luminescence, 20 h; Potency, µM (series often up to 53.6 µM), usual class: inhibitors; actives 3.5% (n = 310,000); AID 2546;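 note: Gal4-VP16 expression switched on by copper sulfate through the metallothionein promoter; nearly all actives have a fitted effect of over 50% in size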
TDP1 cell noCPT: qHTS for Inhibitors of human tyrosyl-DNA phosphodiesterase 1 (TDP1): qHTS in cells in absence of CPT; AID 686978, 2013; Potency, µM (top dose mostly 46.2 µM), actives largely listed as inhibitors; DT40 Tdp1-/- hTDP1 cells, no CPT, ATP luminescence, 48 h; actives 15% (n = 420,000); note: nearly all actives have a fitted effect of over 55% in size
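A cellular qHTS used chicken DT40 cells lacking endogenous Tdp1 but carrying stably transfected human TDP1. Compounds were applied without camptothecin, and cell growth kinetics were judged by ATP-dependent luminescence after ≥48 hr.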
TDP1 inh: inhibitors of human tyrosyl-DNA phosphodiesterase TDP1 | AID 485290 | Q9NUW8 | Potency, µM (top dose mostly 130 µM), usual class: inhibitors | actives 0.28% (n = 350,000) | recombinant TDP1, AlphaScreen DNA substrate cleavage; note: nearly all actives have a fitted effect of over 40% in size
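Steps: enzyme plus compound, 15 min RT; add biotin/phosphotyrosine-FITC oligonucleotide (15 nM final), react 5 min; add donor/acceptor beads (10 ug/ml final), 10 min; read AlphaScreen. Tdp1 at 1 nM final.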
DT40 TDP1 CPT: DT40-hTDP1 cell growth loss with CPT | actives 12% (n = 420,000) | AID 686979 | chicken DT40 Tdp1-/-;hTDP1 cells + 20 nM CPT, ATP luminescence, 48 h | Potency, µM (titrated, usually from 46.2 µM), most hits filed as inhibitors; note: nearly all actives have a fitted effect of over 55% in size
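Cell growth measured by CellTiter-Glo luminescence after a minimum 48 h, 37 C compound exposure with 20 nM CPT in Tdp1-knockout DT40 cells stably expressing hTDP1, seeded 400/well; qHTS titration format.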
Hits are given with their value; n = inactive; u = inconclusive; x = not tested or not shown; [ ] = remark or other dose. Calls come from the whole dose curve; as a rule, active = well fitted curve in the direction sought with a large enough effect; inconclusive = small, poorly fitted or top-dose-only effect, or another doubt; inactive = no such curve, though single readings can be large; an effect the other way counts as inactive or inconclusive.

SMILES	RORgamma inh	Gal4-VP16 FLuc	TDP1 cell noCPT	TDP1 inh	DT40 TDP1 CPT
COc1cccc(OC)c1C(=O)NC(=S)NCc1ccccc1	10µM	u	u	n	n
O=C(CSc1nnc(-c2ccc(O)cc2)n1Cc1ccco1)c1ccccc1	n	n	u	n	n
COc1ccc(C(=O)NCC(=O)OCc2ccc([N+](=O)[O-])cc2)cc1	n	n	n	n	n
Cc1cc(C)nc(-n2nc(C)cc2NC(=O)c2cc(=O)c3ccccc3o2)n1	n	n	x	n	x
COc1ccc(/C(C)=N/Nc2nc3ccccc3nc2C)cc1OC	4.5µM	u	u	x	u
CCc1cc2c(NCc3ccco3)ncnc2s1	u	u	13µM	n	18µM
Cc1nn(-c2ccccc2)c(C)c1/C=N/NC(=O)c1cc(-c2cccc3ccccc23)n[nH]1	u	n	16µM	n	u
CCOCCCn1c(SC(C(=O)Nc2cc(C)ccc2C)c2ccccc2)nnc1-c1ccc(Cl)cc1 (centres undefined)	n	n	n	n	n
COc1cccc(-c2cn3c(n2)sc2cc(C(=O)NCCCc4ccccc4)ccc23)c1	x	x	4.61µM	n	6.51µM
O=C1NC[C@H](CCCCN2C[C@H](Cc3ccccc3)N(Cc3ccccc3)C(=O)C2=O)N(CCC2CCCCC2)C1=O	x	x	18.4µM	x	n
CC(=O)N1CCN(c2ccc(NC(=O)COc3ccc(Cl)cc3Cl)cc2)CC1	n	n	18.4µM	n	23.1µM
COc1ccccc1-c1cc(C(=O)Nc2sc3c(c2C#N)CCCC3)no1	x	x	u	n	u
CCNC(=O)Cc1ccc(S(=O)(=O)N2CCOCC2)s1	x	x	n	n	n
Oc1ccc(-c2[nH]ncc2-c2cccc3cccnc23)c(O)c1	n	u	u	n	23µM
Fc1ccc(F)c(NC(=S)NCCc2ccccc2)c1	4.5µM	u	16µM	n	16µM
COc1ccc(C(=O)NC2CCN(S(=O)(=O)c3ccccc3F)CC2)cc1	n	n	n	x	n
CCOc1ccccc1CNC(=O)CN1C(=O)c2cccnc2Oc2ccc(Cl)cc21	x	x	16µM	n	u
CC(C)N(C(=O)CSc1ccc(S(=O)(=O)N2CCCCC2)cn1)C(C)C	x	x	n	n	16µM
COc1ccccc1NC(=O)COc1ccccc1C(=O)c1cnn(-c2ccccc2)c1	u	n	23µM	n	21µM
O=[N+]([O-])c1ccc(/C=N/NC2=NS(=O)(=O)c3ccccc32)cc1	n	n	n	n	n
Oc1ccc2[nH]ccc2c1	n	n	u	n	n
O=C(Cn1ccc2ccccc2c1=O)NCCC(=O)N1CCN(c2cccc(Cl)c2)CC1	u	n	u	n	15µM
CCC(C(=O)Nc1ccc2[nH]ncc2c1)c1ccccc1 (centres undefined)	n	n	n	x	n
CN(C)c1ccc(/C=N/NC(=O)c2ccnn2C)cc1	u	n	n	n	n
Cc1ccc(OCCNc2cc(N3CCN(CCO)CC3)ccc2[N+](=O)[O-])cc1C	n	u	29.1µM	n	u
CC(=O)c1cccc(NC(=O)c2ccc(Cl)c(S(=O)(=O)N3CCOCC3)c2)c1	x	x	0.46µM	n[2.28 µM]	u
CCOC(=O)C1(Cc2cccc(OC)c2)CCCN(C(=O)c2ccc(OC)o2)C1 (centres undefined)	n	u	u	n	u
COc1ccc(C2Nc3ccccc3C(=O)N2Cc2ccco2)cc1COc1c(C)cccc1C (centres undefined)	x	x	5µM	n	2.5µM
